Laboratory results published in PubChem BioAssay (NCI).
This is part of a sample that, as a whole, favours compounds with a hit. Of some 79,000 tested, about 15% had one in any assay. Values without a mark were called inactive. No stated cut-off is given here; in the data, active means growth inhibition above about 70%; inactive means the rest.

Experiment: NCI Yeast Anticancer Drug Screen. Data for the mec2-1 strain (AID 157)
Conditions: S. cerevisiae mec2-1 strain, stronger effect = higher value; at 50.0 µM unless noted
How it was run: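 Using mec2-1 yeast: add compound, measure growth, express inhibition versus vehicle-treated cultures.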

SMILES | growth inhibition
OCC1C(CO)C2CC1C1N=NN(c3ccccc3)C21 (stereo not given) | 4.3%
CCCCC(CC)OC(=O)c1ccccc1C (stereo not given) | -4.55%
OCCCCCSc1ccccc1 | 4.35%
CN(C=O)c1c(F)cc(N=Nc2ccccc2)cc1F | 1.15%
Cn1ccnc1C(O)(c1nccn1C)c1nccn1C | -2.55%
CCCCN=C(N)C(N)=NCCCC | -4.65%
COc1ccc2nc3cc(Cl)ccc3c(Nc3ccccc3-c3ccccc3Nc3c4ccc(Cl)cc4nc4ccc(OC)cc34)c2c1 | -8.75%
CCOC(=O)CON=c1c2ccccc2ccc2ccccc12 | -5.85%
O=C1CSC(c2ccc(F)cc2F)N1c1nncs1 (stereo not given) | -3.7%
O=C(O)c1cc(C(=O)C(=O)c2cc(C(=O)O)c(O)c3ccccc23)c2ccccc2c1O | -25.4%
Cc1ccc(S(=O)(=O)OCCOCCOS(=O)(=O)c2ccc(C)cc2)cc1 | -0.4%
CCCCN(CCCC)C(=N)c1ccccc1C | -13.9%
CCCCC(Sc1nn(C2OC(COC(=O)c3ccccc3)C(OC(=O)c3ccccc3)C2OC(=O)c2ccccc2)c(=O)[nH]c1=O)C(=O)OCC (stereo not given) | -10.6%
CC(=O)N1C(=O)CC23c4cccc([N+](=O)[O-])c4C(=O)N2CCCN13 (stereo not given) | 0.35%
CCN(CC)CCOC(=O)c1ccc(NC(=O)OCCOCCOC(=O)Nc2ccc(C(=O)OCCN(CC)CC)cc2)cc1 | -4.3%
O=C1OC(OC2CCCCC2)(c2ccccc2)c2ccccc21 (stereo not given) | -7.75%
ClB1NB(Cl)NB(Cl)N1 | -33.8%
CCOC(=O)c1cc2c(-c3ccccc3)c(-c3ccccc3)c(-c3ccccc3)c(-c3ccccc3)n2n1 | 15.2%
COc1ccccc1N=Nc1c(O)n(-c2ccccc2)c(=S)n(-c2ccccc2)c1=O | -4.55%
COc1ccc(C(=O)/C=C/c2ccc(OCC#N)cc2)cc1OC | -61.4%

SMILES | growth inhibition
C/C(=N/O)c1ccncc1 | -3%
COc1cccc(/C=C/c2cnc3ccccc3n2)c1OC | 13.8%
CCc1ccc2nccc(NCCCN(C)C)c2c1[N+](=O)[O-] | -13.4%
CCOC(=O)C(=O)/C(=C/N1C(=O)CC(=O)NC1=S)C(=O)OCC | -47.2%
CCOC(=O)NNC(=O)Nc1ccc(O[Si](C)(C)C)cc1 | 10%
NC(=O)C1OCOC2C(CO)OCOC12 (stereo not given) | -14.4%
O=C(c1ccccc1)C(Oc1ccccc1)c1ccccc1 (stereo not given) | 19.2%
NC(=O)CSCC(N)=O | -13.9%
COc1ccc(/C=C2\C(=O)Nc3ccccc32)cc1OC | 5.45%
Cc1cc(C)nc(NS(=O)(=O)c2ccc(NC(=O)c3ccc(Cl)c4c(Nc5ccc(S(=O)(=O)N=C(N)N)cc5)c5ccccc5nc34)cc2)n1 | 27%
CC(C)(C)C(=O)Oc1ccc([N+](=O)[O-])cc1 | -0.35%
Oc1ccc2ccccc2c1/C=C/c1ccc2c(Br)cc(Br)c(O)c2n1 | 41.1%
CCCCCCCCC(=O)NCO | -10.9%
Cc1c(NC(=S)NC(=O)c2ccc([N+](=O)[O-])cc2)c(=O)n(-c2ccccc2)n1C | 5.7%
COc1cc2c(c(OC)c1OC)-c1ccc(SC)c(=O)cc1[C@@H](NC(=O)CCl)CC2 | 19.6%
CN1C=C(C(N)=O)Cc2ccsc21 | -10.8%
CC1=CC(=C2C=C(C)C(=O)C(C)=C2)C=C(C)C1=O | -6.65%
COC(=O)c1ccc(SCCC(=O)CN2C(=O)c3ccccc3C2=O)cc1 | 8.5%
CCCCN(CCCC)CC(C(=O)Nc1ccc([N+](=O)[O-])cc1[N+](=O)[O-])/C(C)=N\NC(=S)NN (stereo not given) | -6.8%
Cc1cc2c(cc1Cl)SC(NNC1=NCCN1)=NS2(=O)=O | -8.65%

Experiment: NCI Yeast Anticancer Drug Screen. Data for the sgs1 mgt1 strain (AID 161);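 further: 0% = growth of cultures given vehicle only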
Conditions: S. cerevisiae sgs1 mgt1 strain, stronger effect = higher value; at 50.0 µM unless noted
How it was run: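 This yeast growth screen uses a strain with defined DNA-repair lesions; compound-treated growth is compared with vehicle-treated growth.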

SMILES | growth inhibition
OCC1C(CO)C2CC1C1N=NN(c3ccccc3)C21 (stereo not given) | 8.25%
CCCCC(CC)OC(=O)c1ccccc1C (stereo not given) | 0.5%
OCCCCCSc1ccccc1 | 7.95%
CN(C=O)c1c(F)cc(N=Nc2ccccc2)cc1F | 6.65%
Cn1ccnc1C(O)(c1nccn1C)c1nccn1C | 2.15%
CCCCN=C(N)C(N)=NCCCC | -5.7%
COc1ccc2nc3cc(Cl)ccc3c(Nc3ccccc3-c3ccccc3Nc3c4ccc(Cl)cc4nc4ccc(OC)cc34)c2c1 | -18.1%
CCOC(=O)CON=c1c2ccccc2ccc2ccccc12 | -22.5%
O=C1CSC(c2ccc(F)cc2F)N1c1nncs1 (stereo not given) | 22.8%
O=C(O)c1cc(C(=O)C(=O)c2cc(C(=O)O)c(O)c3ccccc23)c2ccccc2c1O | -7.15%
Cc1ccc(S(=O)(=O)OCCOCCOS(=O)(=O)c2ccc(C)cc2)cc1 | 2.25%
CCCCN(CCCC)C(=N)c1ccccc1C | 10.9%
CCCCC(Sc1nn(C2OC(COC(=O)c3ccccc3)C(OC(=O)c3ccccc3)C2OC(=O)c2ccccc2)c(=O)[nH]c1=O)C(=O)OCC (stereo not given) | -21.4%
CC(=O)N1C(=O)CC23c4cccc([N+](=O)[O-])c4C(=O)N2CCCN13 (stereo not given) | 0.9%
CCN(CC)CCOC(=O)c1ccc(NC(=O)OCCOCCOC(=O)Nc2ccc(C(=O)OCCN(CC)CC)cc2)cc1 | 9.25%
O=C1OC(OC2CCCCC2)(c2ccccc2)c2ccccc21 (stereo not given) | -0.15%
ClB1NB(Cl)NB(Cl)N1 | -9.95%
CCOC(=O)c1cc2c(-c3ccccc3)c(-c3ccccc3)c(-c3ccccc3)c(-c3ccccc3)n2n1 | 0.25%
COc1ccccc1N=Nc1c(O)n(-c2ccccc2)c(=S)n(-c2ccccc2)c1=O | 26.8%
COc1ccc(C(=O)/C=C/c2ccc(OCC#N)cc2)cc1OC | -38.5%

SMILES | growth inhibition
C/C(=N/O)c1ccncc1 | 1.65%
COc1cccc(/C=C/c2cnc3ccccc3n2)c1OC | -10.2%
CCc1ccc2nccc(NCCCN(C)C)c2c1[N+](=O)[O-] | 6.7%
CCOC(=O)C(=O)/C(=C/N1C(=O)CC(=O)NC1=S)C(=O)OCC | -25%
CCOC(=O)NNC(=O)Nc1ccc(O[Si](C)(C)C)cc1 | 10.3%
NC(=O)C1OCOC2C(CO)OCOC12 (stereo not given) | -3%
O=C(c1ccccc1)C(Oc1ccccc1)c1ccccc1 (stereo not given) | 37.8%
NC(=O)CSCC(N)=O | 3.45%
COc1ccc(/C=C2\C(=O)Nc3ccccc32)cc1OC | -9%
Cc1cc(C)nc(NS(=O)(=O)c2ccc(NC(=O)c3ccc(Cl)c4c(Nc5ccc(S(=O)(=O)N=C(N)N)cc5)c5ccccc5nc34)cc2)n1 | 20.1%
CC(C)(C)C(=O)Oc1ccc([N+](=O)[O-])cc1 | -7.55%
Oc1ccc2ccccc2c1/C=C/c1ccc2c(Br)cc(Br)c(O)c2n1 | 28.7%
CCCCCCCCC(=O)NCO | -21.4%
Cc1c(NC(=S)NC(=O)c2ccc([N+](=O)[O-])cc2)c(=O)n(-c2ccccc2)n1C | 16.2%
COc1cc2c(c(OC)c1OC)-c1ccc(SC)c(=O)cc1[C@@H](NC(=O)CCl)CC2 | 0.5%
CN1C=C(C(N)=O)Cc2ccsc21 | -15.8%
CC1=CC(=C2C=C(C)C(=O)C(C)=C2)C=C(C)C1=O | 24.4%
COC(=O)c1ccc(SCCC(=O)CN2C(=O)c3ccccc3C2=O)cc1 | 17.1%
CCCCN(CCCC)CC(C(=O)Nc1ccc([N+](=O)[O-])cc1[N+](=O)[O-])/C(C)=N\NC(=S)NN (stereo not given) | 44.7%
Cc1cc2c(cc1Cl)SC(NNC1=NCCN1)=NS2(=O)=O | -20%
